In PubChem BioAssay (Tox21) one finds Potency data, which are given here for nine molecules.

Records with an inconclusive call do not appear. The source made the active and inactive calls. Unless noted, calls come from the whole dose curve.

Assay [1] is described as follows: Nuclear factor erythroid 2-related factor 2/antioxidant responsive element (Nrf2/ARE) small molecule agonists: qHTS cell viability counter screen in human keratinocytes (AID 1919968; active = well fitted curve in the direction sought with a large enough effect in the repeat runs; an effect the other way counts as inactive or inconclusive; note: nearly all actives have a fitted effect of over 55% in size). The method, boiled down: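 Stably transfected HaCaT (KeratinoSens), 1,500/well. Test agents in DMSO were applied for 23 h, 37 C/5% CO2. CellTiter-Fluor was incubated 1 h before the fluorescence read.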
For orientation: In qHTS, concentration-response curves come from the screen itself.

The nature of assay [2]: Nuclear factor erythroid 2-related factor 2/antioxidant responsive element (Nrf2/ARE) small molecule agonists: luciferase reporter gene qHTS assay in human keratinocytes (AID 1919969). Note: nearly all actives have a fitted effect of over 35% in size. Note: potency is the fitted concentration of half-maximal effect. On the technique in general: Reporter assays use an easily measured gene product as a stand-in for the process of interest.
The target of assay [3] is Gonadotropin-releasing hormone receptor (Homo sapiens) (UniProt P30968). Kind of assay: Human gonadotropin-releasing hormone receptor (GnRHR) small molecule agonists, calcium flux assay in GnRHR-HEK293 cells (AID 1920063). Note: nearly all actives have a fitted effect of over 35% in size. The method, boiled down:
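Stable human GnRHR HEK293 line. 18 h plating, then calcium dye for 1 h at 37 C. Agonist-mode compound addition from DMSO stocks; fluorescence monitored 3 min.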
On the technique in general: A change in cytosolic calcium serves as a functional read-out for many receptors and channels.

The target in assay [4] is KiSS-1 receptor (Homo sapiens) (UniProt Q969F8). Kind of assay: Human kisspeptin (KISS1R) small molecule agonists, calcium flux assay in KISS1R-HEK293 cells (AID 1920064; active = well fitted curve in the direction sought with a large enough effect in the repeat runs; an effect the other way counts as inactive or inconclusive). The method, boiled down: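 After overnight (18 h) culture at 37 C/5% CO2, human KISS1R-HEK293 cells received calcium dye for 1 h, then test compound; emission at 540 nm (excitation 480 nm) was tracked for 3 min.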
Chain of KiSS-1 receptor (Homo sapiens) (Q969F8 whole entry, looked up): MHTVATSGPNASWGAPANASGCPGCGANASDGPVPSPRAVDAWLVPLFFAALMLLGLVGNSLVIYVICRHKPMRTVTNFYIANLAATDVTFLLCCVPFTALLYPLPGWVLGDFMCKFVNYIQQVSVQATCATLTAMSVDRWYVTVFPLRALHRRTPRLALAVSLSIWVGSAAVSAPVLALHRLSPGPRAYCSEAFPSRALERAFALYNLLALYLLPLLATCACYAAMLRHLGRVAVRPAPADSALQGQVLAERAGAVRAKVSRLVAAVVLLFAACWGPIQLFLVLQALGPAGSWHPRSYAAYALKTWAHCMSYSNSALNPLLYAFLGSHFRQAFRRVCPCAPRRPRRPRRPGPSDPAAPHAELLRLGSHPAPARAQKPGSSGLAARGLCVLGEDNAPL

The nature of assay [5]: G protein-coupled receptor (GPCR) small molecule agonists, calcium flux assay: HEK293 wild type cell line counter screen (AID 1920065). The method, boiled down: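 Following 18 h incubation at 37 C/5% CO2, plates got calcium dye for 1 h; compounds, ATP or DMSO were then pinned in and fluorescence followed kinetically (480/540 nm).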
Assay [6] is described as follows: p53 small molecule agonists, cell-based qHTS assay with human liver microsomes: qHTS cell viability counter screen (AID 1963579). Note: nearly all actives have a fitted effect of over 45% in size. The method, boiled down: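 Metabolically activated exposure: compounds, human liver microsomes and NADPH (0.5 mg/mL final apiece) were added to p53RE-bla cells seeded 5 h earlier, left 16 h at 37 C, and then assessed for viability by CellTiter-Glo luminescence.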

A short description of assay [7]: p53 small molecule agonists, cell-based qHTS assay with rat liver microsomes: qHTS cell viability counter screen (AID 1963580). Note: nearly all actives have a fitted effect of over 45% in size. The method, boiled down: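 Cytotoxicity counter screen: intracellular ATP measured by CellTiter-Glo luminescence in the same wells as the beta-lactamase reporter read, on HCT-116 p53RE-bla cells exposed 16 h at 37 C to compounds with rat liver microsomes and NADPH, each 0.5 mg/mL final.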

Assay [8] deals with 5-hydroxytryptamine receptor 2A (Homo sapiens) (UniProt P28223). Briefly: 5-hydroxytryptamine receptor 2A (HTR2A) small molecule antagonists, cell-based qHTS assay (AID 1963586). Note: nearly all actives have a fitted effect of over 45% in size. Note: potency is the fitted concentration of half-maximal effect. The method, boiled down: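 CHO cells stably expressing human HTR2A were plated for 18 h at 37 C, then loaded with calcium dye for 1 h. Compounds were preincubated 5 min at room temperature before DOI (4 nM solution) was added. Kinetic fluorescence was read for 3 min.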
Chain of 5-hydroxytryptamine receptor 2A (Homo sapiens) (P28223 whole entry, looked up): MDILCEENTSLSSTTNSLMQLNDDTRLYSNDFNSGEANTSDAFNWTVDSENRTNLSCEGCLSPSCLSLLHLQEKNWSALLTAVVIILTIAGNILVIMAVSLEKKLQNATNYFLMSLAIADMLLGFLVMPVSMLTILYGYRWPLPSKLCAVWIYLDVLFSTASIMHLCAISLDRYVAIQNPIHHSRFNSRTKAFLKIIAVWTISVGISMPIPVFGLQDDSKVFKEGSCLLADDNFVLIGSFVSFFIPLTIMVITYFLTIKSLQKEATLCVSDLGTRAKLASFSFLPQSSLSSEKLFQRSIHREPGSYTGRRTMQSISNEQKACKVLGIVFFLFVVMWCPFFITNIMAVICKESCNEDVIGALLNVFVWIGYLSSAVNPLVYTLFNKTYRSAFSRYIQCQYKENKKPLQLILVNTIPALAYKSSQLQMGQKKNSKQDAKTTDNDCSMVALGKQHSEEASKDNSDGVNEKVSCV

In assay [9] the target is Muscarinic acetylcholine receptor M1 (Homo sapiens) (UniProt P11229). Briefly: Cholinergic receptor muscarinic 1 (CHRM1) small molecule antagonists, cell-based qHTS assay (AID 1963588). Note: nearly all actives have a fitted effect of over 40% in size. Note: potency is the fitted concentration of half-maximal effect. The method, boiled down:
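Compounds were tested at 15 concentrations in three independent runs. Dye-loaded CHRM1-CHO cells were exposed 5 min at room temperature before stimulation by acetylcholine added at 50nM. Intracellular calcium was read kinetically on FDSS for 3 min.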

Assay [10] shares this target. Kind of assay: Cholinergic receptor muscarinic 1 (CHRM1) small molecule agonists, cell-based qHTS assay (AID 1963589). Note: nearly all actives have a fitted effect of over 35% in size. The method, boiled down: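 Kinetic fluorescence (1 s intervals) of calcium-sensitive dye in human M1 CHO cells after compound addition; cells pre-incubated 18 h at 37 C/5% CO2 and dye-loaded 1 h.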
A short description of assay [11]: cAMP Responsive Elements (CRE) small molecule agonists, cell-based qHTS assay (AID 1963590). The method, boiled down: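 Test agents in DMSO were incubated 3 h at 37 C/5% CO2 with CRE-bla HEK 293T cells seeded 18 h earlier; LiveBLAzer B/G FRET substrate was added and read after 2 h at room temperature.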
The nature of assay [12]: cAMP Responsive Elements (CRE) small molecule antagonists, cell-based qHTS assay (AID 1963591; active = well fitted inhibition curve with a large enough effect in the signal ratio in the repeat runs, not every such curve was filed as active; the % refers to the signal ratio). The method, boiled down:
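Reporter line CRE-bla HEK 293T in dialyzed-FBS DMEM; cells preincubated 18 h, treated 3 h with compound plus NKH477 (0.25 uM final); LiveBLAzer FRET, 2 h RT.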

Assay [13] addresses Beta-2 adrenergic receptor (Homo sapiens) (UniProt P07550). Kind of assay: Adrenergic beta2 receptor (ADRB2) small molecule antagonists, cell-based qHTS assay (AID 1963592). Note: series mostly up to about 92 µM; nearly all actives have a fitted effect of over 50% in size. The method, boiled down: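 Assay format: CHO-ADRB2 cells, 18-20hr seeding at 37C/5% CO2, then compound plus 1nM isoproterenol agonist mix for 0.5hr RT. Homogeneous time-resolved fluorescence cAMP detection after 1hr, expressed as 665/615 nm ratio.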

For assay [14], the target named is D(2) dopamine receptor (Homo sapiens) (UniProt P14416). Kind of assay: Dopamine D2 receptor (DRD2) small molecule agonists, cell-based qHTS assay (AID 1963594). Note: nearly all actives have a fitted effect of over 35% in size. Note: potency is the fitted concentration of half-maximal effect. The method, boiled down:
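HEK293 cells stably expressing human DRD2, pre-treated with PDE inhibitor Ro20-1724 (0.1 mM final) and compound 10 min at room temperature, then stimulated with NKH477 (200nM […]) for 30 min. cAMP read by HTRF (665/620 nm).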

Assay [15] deals with 5-hydroxytryptamine receptor 2A (Homo sapiens) (UniProt P28223). Kind of assay: 5-hydroxytryptamine receptor 2A (HTR2A) small molecule agonists, cell-based qHTS assay (AID 1963587). Note: nearly all actives have a fitted effect of over 30% in size. The method, boiled down:
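CHO cells stably expressing human HTR2A, plated 18 h, loaded with calcium dye 1 h at 37 C. Agonist mode: compounds added and intracellular calcium fluorescence recorded kinetically for 2 min at 1 sec intervals.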

The target of assay [16] is Beta-2 adrenergic receptor (Homo sapiens) (UniProt P07550). Briefly: Adrenergic beta2 receptor (ADRB2) small molecule agonists, cell-based qHTS assay (AID 1963593).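 Note: CHO cells stably overexpressing human ADRB2.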 The method, boiled down:
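CHO cells stably over-expressing ADRB2 were plated overnight at 37C, then dosed with compounds plus a stimulation mix containing 100uM IBMX and 25uM Ro-20-1724 for 0.5hr at room temperature. cAMP was measured by HTRF competition, 1hr.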

In assay [17] the target is D(2) dopamine receptor (Homo sapiens) (UniProt P14416). Kind of assay: Dopamine D2 receptor (DRD2) small molecule antagonists, cell-based qHTS assay (AID 1963595; active = well fitted inhibition curve with a large enough effect in the signal ratio in the repeat runs, with a control signal flat; the % refers to the signal ratio; note: potency is the fitted concentration of half-maximal effect). The method, boiled down:
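Cells were plated and grown for 24 h at 37 °C. Ro20-1724 (0.1 mM final) went in first, then compound for 10 min. NKH477 (200 nM) with quinpirole (12 nM) followed for 30 min at RT, then HTRF detection reagents for 1 h.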

A short description of assay [18]: p53 small molecule agonists, cell-based qHTS assay: qHTS cell viability counter screen (AID 1963581). Note: nearly all actives have a fitted effect of over 45% in size. The method, boiled down: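 qHTS counter screen: 16 h compound exposure at 37 C of p53RE-bla HCT-116 cells (4,000 per well, seeded 5 h prior), cell viability by ATP luminescence.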

Chain of D(2) dopamine receptor (Homo sapiens) (P14416 whole entry, looked up): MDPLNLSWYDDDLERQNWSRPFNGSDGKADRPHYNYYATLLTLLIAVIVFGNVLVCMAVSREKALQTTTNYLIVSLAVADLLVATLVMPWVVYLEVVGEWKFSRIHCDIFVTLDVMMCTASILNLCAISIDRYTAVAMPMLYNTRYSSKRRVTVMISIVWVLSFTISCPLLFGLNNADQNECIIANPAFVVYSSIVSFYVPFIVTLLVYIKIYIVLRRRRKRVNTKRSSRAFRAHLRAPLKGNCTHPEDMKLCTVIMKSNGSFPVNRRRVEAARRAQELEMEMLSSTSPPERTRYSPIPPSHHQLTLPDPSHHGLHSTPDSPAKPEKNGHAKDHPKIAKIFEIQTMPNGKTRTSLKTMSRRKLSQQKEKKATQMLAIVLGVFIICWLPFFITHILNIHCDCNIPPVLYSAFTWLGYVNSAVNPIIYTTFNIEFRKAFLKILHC
Chain of Gonadotropin-releasing hormone receptor (Homo sapiens) (P30968 whole entry, looked up): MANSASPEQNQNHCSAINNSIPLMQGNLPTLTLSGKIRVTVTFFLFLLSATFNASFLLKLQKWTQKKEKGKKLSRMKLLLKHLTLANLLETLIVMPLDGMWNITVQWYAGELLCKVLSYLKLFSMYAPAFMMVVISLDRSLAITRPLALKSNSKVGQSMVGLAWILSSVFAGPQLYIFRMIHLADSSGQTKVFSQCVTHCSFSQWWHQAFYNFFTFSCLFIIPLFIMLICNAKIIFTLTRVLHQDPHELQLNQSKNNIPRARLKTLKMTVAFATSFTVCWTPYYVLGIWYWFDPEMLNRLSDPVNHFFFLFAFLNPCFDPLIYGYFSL
Chain of Beta-2 adrenergic receptor (Homo sapiens) (P07550 whole entry, looked up): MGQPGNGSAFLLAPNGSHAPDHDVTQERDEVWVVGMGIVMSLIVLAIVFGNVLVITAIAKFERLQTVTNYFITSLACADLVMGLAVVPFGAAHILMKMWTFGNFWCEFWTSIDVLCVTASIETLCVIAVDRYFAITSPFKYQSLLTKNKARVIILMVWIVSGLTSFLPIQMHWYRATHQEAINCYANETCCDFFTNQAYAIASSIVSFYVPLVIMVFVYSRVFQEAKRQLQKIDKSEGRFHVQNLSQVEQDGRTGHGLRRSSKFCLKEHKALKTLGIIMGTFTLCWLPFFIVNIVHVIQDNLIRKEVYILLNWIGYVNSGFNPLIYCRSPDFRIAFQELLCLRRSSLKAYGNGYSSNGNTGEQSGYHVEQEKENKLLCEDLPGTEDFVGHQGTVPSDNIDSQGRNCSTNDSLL
Chain of Muscarinic acetylcholine receptor M1 (Homo sapiens) (P11229 whole entry, looked up): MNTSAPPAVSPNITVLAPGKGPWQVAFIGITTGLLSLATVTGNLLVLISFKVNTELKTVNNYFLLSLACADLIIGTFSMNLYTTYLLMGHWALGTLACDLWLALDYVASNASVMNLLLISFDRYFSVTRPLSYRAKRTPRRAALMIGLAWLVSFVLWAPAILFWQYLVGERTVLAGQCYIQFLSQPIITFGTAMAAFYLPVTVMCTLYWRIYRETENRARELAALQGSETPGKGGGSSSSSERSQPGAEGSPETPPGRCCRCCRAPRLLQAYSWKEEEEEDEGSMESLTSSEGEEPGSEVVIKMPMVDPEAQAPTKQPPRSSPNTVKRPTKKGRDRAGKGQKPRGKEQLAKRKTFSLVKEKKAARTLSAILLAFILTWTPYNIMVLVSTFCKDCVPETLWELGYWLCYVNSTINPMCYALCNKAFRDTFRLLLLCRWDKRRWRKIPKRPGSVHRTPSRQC

In the case of `CC(C)[C@H]1CC[C@H](C)C[C@@H]1O`, the Potency entry in [1], in assay [2], in assay [3], in assay [4], in assay [5] and in assay [6] was “inactive” each time. The Potency result in [7], in assay [8], in assay [9], in assay [10], in assay [11] and in assay [12] was “inactive” throughout. Besides, the Potency result in assay [13] was “inactive”. Besides, the Potency in [14] was 57900 nM (active).
Consider `CN(C)CC[C@@H](c1ccc(Br)cc1)c1ccccn1`, for which the Potency entry in [1], in [2], in assay [3], in assay [4], in [5] and in assay [6] was “inactive” each time. For the same molecule, the Potency result in [7], in assay [15], in assay [10], in [11], in assay [12] and in [13] was “inactive” in each case. For the same molecule, the Potency entry in [16], in assay [14] and in assay [17] was “inactive” throughout.
Regarding `O=c1[nH][nH]c2ccccc12`, the Potency result in [1], in [3], in [4], in [5], in assay [6] and in assay [7] was “inactive” in each case. Besides, the Potency entry in assay [8], in assay [15], in assay [9], in assay [12], in assay [13] and in assay [16] was “inactive” in each case. Besides, the Potency entry in assay [14] and in [17] was “inactive” in each case. Moreover, the Potency in [2] is 62300 nM (active).
With `CCOC(=O)C(F)(F)F`, the Potency entry in [1], in assay [2], in [3], in assay [4], in [5] and in assay [6] was “inactive” in each case. Besides, the Potency entry in assay [18], in [8], in [15], in assay [9], in [10] and in assay [11] was “inactive” in each case. The Potency entry in assay [12], in assay [13], in assay [16], in assay [14] and in assay [17] was “inactive” throughout.
`CC(C)NCC(O)c1cc(O)cc(O)c1` (stereo not given): the Potency entry in assay [1], in [2], in assay [3], in [4], in assay [5] and in assay [6] was “inactive” throughout. Also, the Potency entry in assay [18], in assay [8], in assay [15], in assay [9], in assay [10] and in assay [13] was “inactive” each time. Further, the Potency entry in assay [14] and in assay [17] was “inactive” each time.
For `CN1CCC(OC(c2ccccc2)c2ccccc2)CC1`, the Potency entry in assay [1], in assay [2], in assay [3], in assay [4], in [5] and in assay [6] was “inactive” each time. The Potency result in assay [7], in [15], in assay [10], in assay [11], in [12] and in assay [16] was “inactive” in each case. In addition, in assay [14], the Potency entry is “inactive”. Further, the Potency in assay [9] was 81.8 nM (active).
As to `Cc1ccc(C(C)C)cc2c(C)ccc1-2`, the Potency result in assay [1], in assay [2], in assay [3], in [4], in assay [5] and in assay [6] was “inactive” throughout. Also, the Potency result in assay [18], in assay [8], in assay [15], in assay [9], in [10] and in [11] was “inactive” each time. The Potency entry in [12], in [13], in [14] and in assay [17] was “inactive” in each case.
With `Nc1ccn([C@@H]2O[C@H](CO)[C@@H](O)C2O)c(=O)n1` (stereo not given in full), the Potency entry in assay [1], in assay [2], in assay [3], in assay [4], in assay [5] and in assay [6] was “inactive” in each case. In addition, the Potency entry in assay [18], in assay [11], in assay [12], in [13], in [16] and in assay [14] was “inactive” throughout. Also, the Potency result in assay [17] was “inactive”.
Consider `CCC(=O)c1ccc2c(c1)N(CCCN(C)C)c1ccccc1S2`, for which the Potency entry in assay [1], in assay [2], in [3], in [4], in [5] and in assay [6] was “inactive” throughout. Also, the Potency entry in assay [7], in [11], in assay [12] and in assay [14] was “inactive” in each case. The Potency in [8] is 130 nM (active); in [17] it was 531 nM (active).
